In all, about 220,000 compounds went through this assay and about 2,100 (0.95%) were called active.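 How the source made its calls: active means compounds that cut the binding signal by more than half at the single screening dose; inactive means the rest.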 What follows is part of a selection rich in actives, with near analogues and random picks from the rest.
Each compound was assayed against Induced myeloid leukemia cell differentiation protein Mcl-1 (Homo sapiens) (UniProt Q07820) (assay: Mcl-1/Bid binding inhibitors, primary screen, biochemical, TR-FRET, 1536-well (AID 1021;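 further: His-tagged Mcl-1 with europium anti-His antibody binding Bid BH3 peptide; 0% = Mcl-1 plus peptide wells and 100% = peptide-only wells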)). Details: TR-FRET Mcl-1/Bid-Dy647 peptide binding, at 21.7 µM, active compounds read high.
Sequence of Induced myeloid leukemia cell differentiation protein Mcl-1 (Homo sapiens) (Q07820 whole entry, looked up): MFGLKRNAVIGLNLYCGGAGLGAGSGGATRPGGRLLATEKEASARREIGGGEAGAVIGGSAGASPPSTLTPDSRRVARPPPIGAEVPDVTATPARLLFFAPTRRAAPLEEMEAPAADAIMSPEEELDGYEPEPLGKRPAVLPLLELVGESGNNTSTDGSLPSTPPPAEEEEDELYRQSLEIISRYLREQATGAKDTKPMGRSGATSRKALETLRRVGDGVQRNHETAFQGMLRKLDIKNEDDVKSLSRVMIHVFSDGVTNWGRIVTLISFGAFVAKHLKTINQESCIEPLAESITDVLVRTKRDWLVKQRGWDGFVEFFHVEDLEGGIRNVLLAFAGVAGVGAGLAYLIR

| Structure (SMILES) | inhibition |
| --- | --- |
| Cc1ccc(-c2nc(SCC(=O)Nc3ccccc3OC(F)F)c3c(C)c(C(=O)O)sc3n2)cc1 | 79.3% (active) |
| Cc1cc(C)n(CC(C)NCc2c(C(=O)N3CCOCC3)nc3c(C)cccn23)n1 (stereo not drawn) | -17.6% (inactive) |
| O=C(NNC1=C(C(=O)C(F)(F)F)CCC1)c1ccncc1 | -42.6% (inactive) |
| CN(C)C(=O)c1nc2ccc(Cl)cn2c1CNCc1cccc(OC(F)(F)F)c1 | -1.45% (inactive) |
| COc1ccc(CN2CCn3ncc(C(=O)Nc4ccc(Cl)cc4Cl)c3C2=O)cc1 | 32% (inactive) |
| Cc1ccc(S(=O)(=O)/N=S(\C)C(C)C)cc1 (stereo not drawn) | 89.4% (active) |
| COc1ccc(N2C(=O)C3CCCN3C2c2cc(OC)c(OC)cc2OC)cc1 (stereo not drawn) | -12.4% (inactive) |
| CCOC(=O)c1ccc(COC(=O)c2cc(=O)[nH]c3ccccc23)o1 | -9.7% (inactive) |
| Cc1ccccc1-c1nnc(SCC(=O)NCc2ccc3c(c2)OCO3)n1C | -9.98% (inactive) |
| CC1CN(S(=O)(=O)c2ccccc2)C(C)CN1S(=O)(=O)c1ccccc1 (stereo not drawn) | -4.73% (inactive) |
| Cc1[nH]c2ccccc2c1/C=N\NC(=O)Cn1nnc(-c2ccccc2)n1 | 65.2% (active) |
| CCOC(=O)c1cnc(COc2ccccc2Cl)[nH]c1=O | 7.19% (inactive) |
| COc1ccc(CCNc2cc(C)nc3c(-c4ccc(Cl)cc4)c(C)nn23)cc1OC | 5.91% (inactive) |
| COC(=O)c1cc(=O)n(-c2c(Cl)cc(C(F)(F)F)cc2Cl)[nH]1 | -6.09% (inactive) |
| Cc1ccc2nc(-c3cccc(Br)c3)cc(C(=O)Nn3cnnc3)c2c1 | -15.1% (inactive) |
| C=CCSC(CC)(CC)C(N)=O | -11% (inactive) |
| CCC(=O)Nc1cccc(C2=NOC3(C2)C[C@@H](C(N)=O)N(C(=O)c2cc([N+](=O)[O-])cc([N+](=O)[O-])c2C)C3)c1 (stereo partly drawn) | -35.2% (inactive) |
| Brc1ccc(CSc2ccc(-c3ccco3)nn2)cc1 | -15.8% (inactive) |
| O=c1c2ccccc2nnn1CSc1nnnn1-c1ccccc1 | -28.6% (inactive) |
| COc1ccc(/C=C/CN2CCN(Cc3ccc(C)cc3)C(CCO)C2)cc1 (stereo not drawn) | -9.23% (inactive) |

| Structure (SMILES) | inhibition |
| --- | --- |
| C=CCOc1ccc(/C=N/NC(=O)C(C)Sc2ccccn2)cc1OCC (stereo not drawn) | -8.6% (inactive) |
| O=S(=O)(c1cccc(-c2nnc3n2CCCCC3)c1)N1CCOCC1 | -26.9% (inactive) |
| COC(=O)C1=C(N)Oc2cc(C)[nH]c(=O)c2C1c1ccc(Cl)cc1 (stereo not drawn) | -43.4% (inactive) |
| COC(OC)c1ccnc(SCc2ccccc2Cl)n1 | -7.91% (inactive) |
| O=c1c2[nH]c3ccc(Cl)cc3c2ncn1Cc1ccccn1 | 10.2% (inactive) |
| S=C(NNC(=S)NC1CC2C=CC1C2)NC1CC2C=CC1C2 (stereo not drawn) | -96.2% (inactive) |
| Cc1ccc(-c2csc3nnc(SCC(=O)NCc4ccco4)n23)cc1 | -17.3% (inactive) |
| O=C(COC(=O)Cn1cnc2ccccc2c1=O)NCc1ccccc1Cl | 8.62% (inactive) |
| CN=c1scc(-c2cc(OC)ccc2OC)n1/N=C/c1c(C)[nH]c2ccccc12 | 39.1% (inactive) |
| O=c1[nH]c2ccccc2n2c(-c3ccccc3)nnc12 | 64.9% (active) |
| O=[N+]([O-])c1cc(Cl)cc(/C=N/NC(=S)Nc2cc(S(=O)(=O)N3CCOCC3)ccc2Cl)c1O | 91.1% (active) |
| COc1ccc(CNC2CCCCC2)cc1 | 64.1% (active) |
| O=C(O)CC12CC3CC(C1)CC(n1ncc(NCc4ccc(F)cc4)c(Cl)c1=O)(C3)C2 | -0.52% (inactive) |
| Cc1cccc(N2Cc3ccccc3C2=NC(=O)c2ccc(Cl)nc2)c1 | -35.5% (inactive) |
| CCS(=O)(=O)c1ccc2oc(SCC(=O)N3c4ccccc4CC3C)nc2c1 (stereo not drawn) | -1.51% (inactive) |
| CCOC(=O)N1CCN(Cc2nc(Cc3cccc(C(F)(F)F)c3)no2)CC1 | -53% (inactive) |
| CS(=O)(=O)c1ccc2nc(NC(=O)C3CCCCC3)sc2c1 | -11% (inactive) |
| C/C(=N\Nc1cccc(C(=O)O)c1)c1ccc2c(c1)Nc1ccccc1S2 | 92% (active) |
| COc1ccc(CN(C)C(=S)Nc2ccc(Cl)cc2Cl)cc1 | -35.5% (inactive) |
| O=C(Nc1ccc2oc(-c3ccccc3F)nc2c1)c1ccco1 | -18.3% (inactive) |

| Structure (SMILES) | inhibition |
| --- | --- |
| O=C(C[n+]1ccc2c(c1)nnn2-c1ccccc1)c1ccc(Cl)cc1 | -1.27% (inactive) |
| COc1cccc(/C=N/NC(=O)c2[nH]nc3c2CCc2ccccc2-3)c1O | 53.3% (active) |
| COc1ccccc1Cn1c(CO)nc2ccccc21 | -24.8% (inactive) |
| CSc1nc(C)cc(SC(C(C)=O)C(=O)Nc2ccccc2)n1 (stereo not drawn) | -18.3% (inactive) |
| COc1ccc2[nH]c(=S)cc(C)c2c1 | -43.7% (inactive) |
| COc1ccc2nc(Nc3nc4cc5c(cc4s3)OCCO5)sc2c1 | -62.6% (inactive) |
| COC(=O)c1c(NC(=O)c2c(Cl)cnn2C)sc(C)c1C | -24% (inactive) |
| CC(C)c1ccc2c(c1)c(SC(C)(C)C)c(CC(C)(C)C(=O)O)n2Cc1ccc(Cl)cc1 | 83.2% (active) |
| Oc1ccccc1N1CCN(c2ncnc3sc(-c4ccccc4)cc23)CC1 | -18.1% (inactive) |
| COc1ccc(C2c3c(C)nn(-c4ccccc4)c3NC(=O)N2c2ccccc2)cc1 (stereo not drawn) | 76.8% (active) |
| CC1COc2ccccc2N1C(=O)c1cccnc1Cl (stereo not drawn) | -17.1% (inactive) |
| COc1ccc(N2CCN(C(=O)COc3ccc4c(C)cc(=O)oc4c3)CC2)cc1 | -16.1% (inactive) |
| O=c1[nH]c2cccnc2n1-c1ccc([N+](=O)[O-])cc1 | -13.5% (inactive) |
| O=C(NCc1ccco1)c1nn2cccnc2c1Cl | -10.8% (inactive) |
| O=C(OCc1nc2ccccc2[nH]1)C1CCCCC1 | -17.4% (inactive) |
| Cc1cccn2c(CNCC(C)Oc3cccnc3)c(C(=O)N3CCOCC3)nc12 (stereo not drawn) | -13.2% (inactive) |
| COc1ccc(C(=O)Nc2cccnc2)cc1C(=O)Nc1cccnc1 | 14.7% (inactive) |
| O=C(NCCc1ccccn1)c1cccnc1Oc1ccc(Cl)cc1 | -2.11% (inactive) |
